From publication PMC12136788
Changes are numbered by the printed parent chain. In all, about 5,800 sequences were measured (“enrichment r”: median about 0.54, highest 2% from about 16 on). This excerpt belongs to a sample that is enriched for the highest values.

B1: chr10:110135209:110135310:+|3pUTR|ENSG00000148700|msi1|total|mutant (ssRNA)
RNA: GGGAGUUCUACAGUCCGACGAUCCUCUCUAUUGGAAGAUUUUUUUAAUGUUCUACAUCAUUUAUGUUGUAUUACAAUGUAUGCCGAAACCGUAACCUGUGAACUAUGCUUUUCCAUAACUUUUUAAAAAUAUAUAUAUCUAAACAACAGAGGAUUGAGCAUCA
B2: chr18:3457781:3457936:+|CDS|ENSG00000177426|unk|total|mutant (ssRNA)
RNA: GGGAGUUCUACAGUCCGACGAUCCAACACUCCUCCCCCUACUCCACCGGACCUCAACCAGGACUUCAGUGGAUUUCAGCUUCCCGUGGAUGUUGCACUCAAACGGGCUGCAGAGAUGGAGCUUCAGGCAAAACUUACAGCUUACAACAGAGGAUUGAGCAUCA
B3: chr8:88032264:88032379:-|3pUTR|ENSG00000156103|unk|FALSE|bound_elsewhere (ssRNA)
RNA: GGGAGUUCUACAGUCCGACGAUCACUCCUUAUAAUGUUGCGUCAUUAAAGGUCAAGGGGUCAUGCUAUUAAUCUCAUUGCUAUAGACCAUUAACAUGACUGAACUUUUCCACAAAGUACUUAUGUUUACAAUGCUAUAACCCUCAACAGAGGAUUGAGCAUCA
B4: ENSG00000150457:stop:overlap|stop_codon|ENSG00000150457|stop_codon|NA|stop_codon (ssRNA)
RNA: GGGAGUUCUACAGUCCGACGAUCCAGAUUUAGAAAGCUCUGAUCUGGUGGAUCAGACUGAAGGCUGCCAGCCUGUGUACGUGUAGAUGGGGGCCAGGCACCCCCACCACUCGCUGCCUCCCAGGUCAGGGUCCCGGAGCCGGUCAACAGAGGAUUGAGCAUCA
B5: chr11:118657315:118658441:-|three_prime_utr|ENSG00000118094|control|control|control (ssRNA)
RNA: GGGAGUUCUACAGUCCGACGAUCCCUCCCAGCCUGUCCUCAGAGCGAAGUGGAGGGCAGGGUCACGACCUGGAGGUCAUGGGUAGGGGCCUAGCUCCCUCCUGGAACCUUGAAUAGGGUGGAAAUCCUGCUCUGGAGGGAAGACAACAGAGGAUUGAGCAUCA
B6: chr1:156742365:156742464:-|3pUTR|ENSG00000143321|msi1_unk|total|mutant (ssRNA)
RNA: GGGAGUUCUACAGUCCGACGAUCAUUUCUGAGGUGCACUGGGAGGCUCCCCUUCUAUUUGGGGCUUGAUGACUUUCUUUUUGCCGCUGGGGCUUUGAUGUUCCUUCCAGUGUCAUUUCUCAUCCACAUACCCUGACCUGGCCCCAACAGAGGAUUGAGCAUCA
B7: chr8:30843048:30843149:-|CDS|ENSG00000133863|unk|FALSE|unique (ssRNA)
RNA: GGGAGUUCUACAGUCCGACGAUCGGAUACUAUAAUUGCUUCCAGAAAGUCAGAUCAUCCAAUAAACGAAGCAACAAUUAGCAUAGAAAAUUCUAAAUUUAACAGUAAUUUGCUUGCACACCCAGAUAUUUGUUGUAUUAGUGACAACAGAGGAUUGAGCAUCA
B8: chr19:34227675:34227687:+|3pUTR|ENSG00000257103|msi1_unk|total|mutant (ssRNA)
RNA: GGGAGUUCUACAGUCCGACGAUCUUAAAACAUGAGCAUUAAAUAUAUUUGGAACCGCAGAAGGUUAAGUAAUUUCUUAUGUACCGUUAAACUAAAGCAGUACUUCAGUGGGACUUAACAAGUAUUUUUUCAUCACUGAAAGGUCAACAGAGGAUUGAGCAUCA
B9: chr11:85958428:85958534:-|3pUTR|ENSG00000073921|unk|FALSE|unique (ssRNA)
RNA: GGGAGUUCUACAGUCCGACGAUCAGAAACAAUAACUGAAAUUAACUUUUCUUUUUUUAAAAAAAAUUAUAUUCAGUUUGCAGUAGACAUUCCUUAAGUAUUUGUAUUUAUUUAUGAUUAUCAAUUUUACAUAACAUUAAUAUUCAACAGAGGAUUGAGCAUCA
B10: chrX:41141081:41141111:+|CDS|ENSG00000124486|msi1_unk|total|mutant (ssRNA)
RNA: GGGAGUUCUACAGUCCGACGAUCCACUCUUCAUACAGUGAAAAAGUACUUUCUUCCAAUAACCGAAAUGGUUCCACAGUUUUCCGAAAACUUAACUGAUGAAGAACUGAAAAAAGAAGCAAAGAAUGAAGCCAAAAAUGAUGCCAACAGAGGAUUGAGCAUCA
B11: ENSG00000067715:stop:overlap|stop_codon|ENSG00000067715|stop_codon|NA|stop_codon (ssRNA)
RNA: GGGAGUUCUACAGUCCGACGAUCAGGAGAAGUUUAUGAAUGAGUUGCAUAAAAUUCCAUUUCAAAGGAAAGAGAGUACCAAUUAGACAAGGGAAGAAGAUGAGAGACUGCCUGAACAGCAUCACUUUUGUAAACUGAGAGUUCCAACAGAGGAUUGAGCAUCA
B12: chr8:30843048:30843149:-|CDS|ENSG00000133863|unk|total|mutant (ssRNA)
RNA: B7 RNA with U78C, A79C, U83C, A84C, U138C, A139C
B13: chr3:44647099:44647200:+|3pUTR|ENSG00000186448|msi1|total|mutant (ssRNA)
RNA: GGGAGUUCUACAGUCCGACGAUCAUUUGUAUGUAAACUACAUAAAGAACUUUCCAAAUUUAACAGUAAUAAGUAAAUACAAUCCGAAAAUAAGCAAAAGACAGACAUUUCACUGAAGUACCGACCGCAAAUAAGCAAAUGAAACAACAGAGGAUUGAGCAUCA
B14: chr12:125025615:125025697:+|3pUTR|ENSG00000184992|msi1_unk|FALSE|overlapping (ssRNA)
RNA: GGGAGUUCUACAGUCCGACGAUCGGACACAUUCCCAGAAGAGCGGAAAGAUCAUUGACGUGGAACUACACACGAAGUGUAAUUAGUGGGGGAAAAAAUAUUUUUUAAACAAAGGAUAUAACCAUAUUUAGUUGUACAGUAAGACAACAGAGGAUUGAGCAUCA
B15: chr3:44647099:44647200:+|3pUTR|ENSG00000186448|msi1|FALSE|unique (ssRNA)
RNA: B13 RNA with C83U, C84A, C120U, C121A, C124U, C125A

These binders were tested against MSI1 full-length (mouse, UniProt Q61474 1-362) (assay: nsRBNS (natural sequence RNA bind-n-seq); RBNS binding buffer (assumed for nsRBNS): 25 mM Tris pH 7.5, 150 mM KCl, 3 mM MgCl2, 0.01% Triton X-100, 500 ug/ml BSA, 20 U/ml SUPERase-In, 4 C; UNK is unkempt and MSI1 is Musashi-1; names of the RNAs are library labels; protein concentration not given here; high values mean tight binding).
MSI1 full-length, sequence (Q61474 whole entry): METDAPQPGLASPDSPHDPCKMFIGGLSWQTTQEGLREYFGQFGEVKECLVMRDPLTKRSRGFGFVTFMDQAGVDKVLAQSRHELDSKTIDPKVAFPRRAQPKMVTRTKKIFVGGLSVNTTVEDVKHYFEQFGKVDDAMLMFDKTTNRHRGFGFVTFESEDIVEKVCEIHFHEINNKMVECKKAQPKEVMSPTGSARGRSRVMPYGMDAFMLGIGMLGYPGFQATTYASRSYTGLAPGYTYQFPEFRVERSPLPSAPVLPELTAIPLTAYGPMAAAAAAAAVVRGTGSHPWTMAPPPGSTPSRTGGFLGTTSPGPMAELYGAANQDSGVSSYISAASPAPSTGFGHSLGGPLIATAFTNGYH

Binder | binding signal
B1 | 7.3 enrichment R
B2 | 0.52 enrichment R
B3 | 0.72 enrichment R
B4 | 0.418 enrichment R
B5 | 0.327 enrichment R
B6 | 0.353 enrichment R
B7 | 29.7 enrichment R
B8 | 1.31 enrichment R
B9 | 4.67 enrichment R
B10 | 0.267 enrichment R
B11 | 0.457 enrichment R
B12 | 1.28 enrichment R
B13 | 19.7 enrichment R
B14 | 3.62 enrichment R
B15 | 129 enrichment R
